# Bioassay records deposited in PubChem BioAssay by National Center for Advancing Translational Sciences (NCATS).
# FMDV inh: blocks foot and mouth disease virus; FMDV antiviral cell-based qHTS; Potency, µM (highest dose often 57.9 µM), for inactives: at the top dose activity change, negative = inhibition, usual class: inhibitors; 410,000 tested, 1.2% active; calls by dose curve; tested in HEK293T cells; further: read-out not given here; potency means the concentration at half of the fitted maximal effect; on the % scale 0 is the no-effect control and ±100 the full control effect; nearly all actives have a fitted effect of over 45% in size
# Cycloheximide cs: counter-screen hit for Shiga toxin inhibitors, cycloheximide; cell reporter, cycloheximide protein synthesis inhibition counterscreen; max response, %; 300,000 tested, 12% active; in the data active means max response mostly above about 13%, no sharp cut-off; inactive means mostly below about 14%; further: read at 38.3 µM for the half of the compounds with a filed dose; 0% is about no effect
# HCV inhibitor: inhibitors of hepatitis C virus infection; Huh7.5.1 HCVcc-Cre infection, luciferase reporter, 44 h; Potency, µM (doses to about 41.8 µM), for the others: at the top dose activity change, negative = inhibition, actives largely listed as inhibitors; 340,000 tested, 3.4% active; AID 651820; active means well fitted inhibition curve with a large enough effect; inconclusive means small, poorly fitted or top-dose-only effect, or another doubt; inactive means no such curve, though single readings can be large or run the other way; further: potency means the concentration at half of the fitted maximal effect; on the % scale 0 is the no-effect control and ±100 the full control effect
#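 Infectious HCVcc-Cre (~0.5 moi) was added to cells just after compound, with cells seeded 4 h earlier at 1,000 per well. Luciferase activity after 44 h culture reported infection; substrate was incubated 15 min at room temperature before reading.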
# Lassa entry inh: inhibitors of Lassa virus binding or cell entry | 300,000 tested, 1.2% active | Lassa virus pseudotype entry inhibition, cell reporter | Potency, µM (top dose mostly 37.9 µM), without a hit: at the highest dose activity change, negative = inhibition, hits mostly inhibitors; calls by dose curve; tested in HEK293 cells; further: potency means the concentration at half of the fitted maximal effect; on the % scale 0 is the no-effect control and ±100 the full control effect; nearly all actives have a fitted effect of over 50% in size
# Shiga inhibitor: blocks Shiga toxin action in Vero cells. Vero cells, Shiga toxin protein synthesis inhibition reporter. inhibition, % at 38.7 µM. 290,000 tested, 9.2% active. AID 2315; in the data active means inhibition mostly above about 28%, no sharp cut-off; inactive means mostly below about 43%; further: 0% is about no effect
# MARV entry inh: blocks Marburg virus binding to or entry into cells | Potency, µM (series often up to 37.8 µM), for inactives: top-dose activity change, negative = inhibition, most hits filed as inhibitors | 300,000 tested, 1.8% active | Marburg virus pseudotyped entry inhibition, cell reporter | AID 540276; calls by dose curve; tested in HEK293 cells; further: potency means the concentration at half of the fitted maximal effect; on the % scale 0 is the no-effect control and ±100 the full control effect
# Active calls of the source: *; ? = inconclusive; nt = no result given; [ ] = another dose, or the depositor's remark. Hits are enriched below; roughly 13% of the tested compounds scored in any of these assays.
SMILES,FMDV inh,Cycloheximide cs,HCV inhibitor,Lassa entry inh,Shiga inhibitor,MARV entry inh
CO/N=C(\N)c1nonc1N,-4.7%,1.2,?,?,9.1,?
O=C(Nc1ccc2c(c1)OCCO2)C(c1ccncc1)n1c(=O)c(-c2ccco2)nc2ccccc21 (centres undefined),11.9%,nt,nt,nt,nt,nt
COc1ccc(Cc2nnc(NC(=O)c3ccccc3F)s2)cc1,18.5%,19.6*,7.6%,?,85.5*,?
FC(F)(F)c1nnc2sc(-c3cccs3)nn12,19.0%,1.9,0.7%,-3.6%,-6.4,1.1%
CN(C)CC1CCC/C(=C\c2ccc(OC(=O)/C=C/c3ccc(Cl)c(Cl)c3)cc2)C1=O (centres undefined),39.8µM*,nt,?,12.1%,nt,?
COc1ccc(-c2cc(C(=O)Nc3ccc(C#N)cc3)no2)cc1,20.4%,nt,nt,-0.3%[46.1 µM],nt,-13.7%[46.1 µM]
CCn1c(SCC(=O)Nc2nc(C)cs2)nnc1-c1ccoc1C,-6.8%,4.4,-6.1%,-8.7%,-15.3,-4.8%
O=C(Nc1ccc(OCC(=O)N2CCOCC2)cc1)c1ccccc1F,-11.8%,21.2*,2.2%,?,52.8,-29.9%[46.1 µM]
O=C(NN1C(=O)C2C(C1=O)C1C=CC2C12CC2)c1cccc(Cl)c1 (centres undefined),6.6%,-2.5,24.1%,-11.5%[46.1 µM],19.5,-0.3%[46.1 µM]
CCC1Nc2ncnc(N3CCN(c4ccccn4)CC3)c2N(Cc2ccc(Cl)cc2)C1=O (centres undefined),-8.5%,nt,14.7%,nt,nt,nt
CCOc1cnn(-c2cc(Oc3ccc(C)cc3)ncn2)c(=O)c1Cl,0.0%,-2.6,-5.8%,-15.2%,-2.0,5.1%
CCOC(=O)[C@]12Cc3cc(C)ccc3[C@H]1N(C1CCCCC1)C(=O)c1cc(OC)ccc12,3.55µM*,nt,nt,nt,nt,nt
CCOCC(=O)Nc1cc(C(=O)NCCC(C)C)ccc1Cl,nt,7.6,nt,nt,1.2,nt
CCCC/C(O)=C1\C(=O)CC(C)(C)CC1=Nc1ccccc1OC,-20.8%,-3.4,?,2.5%,-5.3,?
CCOc1ccc(NC(=O)c2cc(C3CC3)nc3c2cnn3C(C)C)cc1OC,-13.3%,nt,10µM*,nt,nt,nt
C=CCOc1ccc(/C=N/O)cc1Cl,-12.2%,20.4*,-12.3%,13.0%,50.0*,?
O=C(O)c1cccc(N/N=C/c2cccs2)c1,2.24µM*,83.6*,9.5%,5.8µM*,147.0*,1.46µM*
CCS(=O)(=O)N1CCCC(c2nc(-c3cccc(OC)c3)no2)C1 (centres undefined),55.0%,42.0*,-29.0%,-3.0%,103.7*,0.7%
O=C(O)CCN1C(=O)/C(=C\c2cccc(OCc3ccccc3)c2)SC1=S,7.5%,2.7,-5.5%,11.6%,-9.1,22.1%[46.1 µM]
CC1CCN(c2nc(-c3ccccc3O)nc3ccccc23)CC1,-15.0%,2.2,?,-4.2%,-13.9,-23.3%
